Records with an inconclusive call do not appear. Calls of active or inactive are those of the source. Unless noted, calls follow the shape of the dose curve; as a rule, active = well fitted curve in the direction sought with a large enough effect in the repeat runs; inconclusive = weak or mixed curves; inactive = no such curve, though single readings can be large; an effect the other way counts as inactive or inconclusive.
Assays:
[1] = qHTS assay to identify small molecule agonists of the peroxisome proliferator-activated receptor delta (PPARd) signaling pathway - cell viability counter screen (AID 743211); settings: PPARd-bla HEK293H viability, CellTiter-Glo luminescence, 17 h; series mostly up to 62.6 µM; also: nearly all actives have a fitted effect of over 55% in size
How it was run: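 PPARd-bla HEK293H cells (3000/well) were pre-incubated 5 h at 37 C, then exposed to compound for 17 h at 37 C. After 2 h with LiveBLAzer substrate, CellTiter-Glo was added to the same wells; luminescence read after 30 min at room temperature.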

[2] = target: Peroxisome proliferator-activated receptor delta (Homo sapiens) (UniProt Q03181); assay: qHTS assay to identify small molecule agonists of the peroxisome proliferator-activated receptor delta (PPARd) signaling pathway (AID 743212; calls by dose curve); settings: HEK293H PPARd-UAS-bla, beta-lactamase FRET ratio, 17 h; series mostly up to 62.6 µM
How it was run: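 Beta-lactamase reporter readout: a ratiometric FRET signal from the LiveBLAzer substrate after 2 h at room temperature. Compound exposure at 37 °C in PPARδ-bla HEK293H cells driven by an upstream activator sequence.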

[3] = qHTS assay to identify small molecule antagonists of the peroxisome proliferator-activated receptor delta (PPARd) signaling pathway - cell viability counter screen (AID 743213); settings: PPARd-bla HEK293H viability, CellTiter-Glo luminescence, 17 h; series mostly up to 62 µM; also: nearly all actives have a fitted effect of over 50% in size
How it was run: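 HEK293H PPARd UAS-bla cells, 5 h pre-incubation, compound + L165041 300 nM final, 17 h 37 C; B/G FRET substrate 2 h RT; then CellTiter-Glo 30 min RT, luminescence.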

[4] = target: Peroxisome proliferator-activated receptor delta (Homo sapiens) (UniProt Q03181); assay: qHTS assay to identify small molecule antagonists of the peroxisome proliferator-activated receptor delta (PPARd) signaling pathway (AID 743215; active = well fitted inhibition curve with a large enough effect in the signal ratio in the repeat runs, not every such curve was filed as active; the % refers to the signal ratio;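 also: cells stimulated with agonist L165041 at 300 nM final during compound exposure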); settings: HEK293H PPARd-UAS-bla, beta-lactamase FRET ratio, antagonist, 17 h; series mostly up to 62 µM
How it was run: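 HEK293H GeneBLAzer PPARd UAS-bla reporter cells; cpd + L165041 300 nM final, 17 h 37 C; LiveBLAzer B/G FRET substrate 2 h RT; fluorescence intensity read-out. Antagonist mode.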

[5] = target: Bile acid receptor (Homo sapiens) (UniProt Q96RI1); assay: qHTS assay to identify small molecule antagonists of the farnesoid-X-receptor (FXR) signaling pathway (AID 743217; active = well fitted inhibition curve with a large enough effect in the signal ratio in the repeat runs, not every such curve was filed as active; the % refers to the signal ratio); settings: HEK293T FXR-UAS-bla, beta-lactamase ratio, CDCA-stimulated, 16 h; series mostly up to 62.6 µM
How it was run: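 Read-out: beta-lactamase FRET fluorescence (LiveBLAzer B/G substrate, 2 h, room temperature) in GeneBLAzer FXR-UAS-bla HEK 293T cells. Compounds were co-dosed with 50 uM chenodeoxycholic acid (final) and incubated 16 h at 37 °C.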

[6] = qHTS assay to identify small molecule agonists of the farnesoid-X-receptor (FXR) signaling pathway - cell viability counter screen (AID 743218); settings: FXR-bla HEK293T viability, CellTiter-Glo luminescence, 16 h; series mostly up to 62.6 µM; also: nearly all actives have a fitted effect of over 45% in size
How it was run: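 Luminescence from CellTiter-Glo, read after 30 min at RT, reports viability of GeneBLAzer FXR-UAS-bla HEK 293T cells treated 16 h with compounds in the wells used for the beta-lactamase reporter.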

[7] = qHTS assay to identify small molecule antagonists of the farnesoid-X-receptor (FXR) signaling pathway - cell viability counter screen (AID 743221; active = well fitted cell-killing curve with a large enough effect in the repeat runs, not every such curve was filed as active; also: nearly all actives have a fitted effect of over 50% in size); settings: FXR-bla HEK293T viability, CellTiter-Glo luminescence, 16 h; series mostly up to 62.6 µM
How it was run: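 GeneBLAzer FXR-UAS-bla HEK 293T cells, compound plus chenodeoxycholic acid (50 uM final), 16 h at 37 C. CellTiter-Glo added to the same wells after the beta-lactamase read; luminescence read after 30 min at room temperature as viability.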

[8] = target: Vitamin D3 receptor (Homo sapiens) (UniProt P11473); assay: qHTS assay to identify small molecule agonists of the vitamin D receptor (VDR) signaling pathway (AID 743222; calls by dose curve); settings: HEK293T VDR-UAS-bla, beta-lactamase FRET ratio, 16 h; series mostly up to 63.5 µM
How it was run: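 Beta-lactamase reporter readout (LiveBLAzer B/G FRET, 2 h RT) in VDR-bla cells after 16 h compound treatment at 37C, 5% CO2; cells pre-incubated 4 h before pin transfer of DMSO solutions.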

[9] = target: Vitamin D3 receptor (Homo sapiens) (UniProt P11473); assay: qHTS assay to identify small molecule antagonists of the vitamin D receptor (VDR) signaling pathway (AID 743223; active = well fitted inhibition curve with a large enough effect in the signal ratio in the repeat runs, not every such curve was filed as active; the % refers to the signal ratio); settings: VDR-UAS-bla HEK293T, beta-lactamase FRET ratio, 16 h; series mostly up to 61 µM
How it was run: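 VDR-bla cells were treated with compound plus 3 nM final 1alpha,25-dihydroxyvitamin D3 for 16 h at 37C. Beta-lactamase reporter read by B/G FRET substrate fluorescence after 2 h at room temperature. qHTS format.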

[10] = qHTS assay to identify small molecule agonists of the vitamin D receptor (VDR) signaling pathway - cell viability counter screen (AID 743224); settings: VDR-bla HEK293T viability, CellTiter-Glo luminescence, 16 h; series mostly up to 62.6 µM; also: nearly all actives have a fitted effect of over 50% in size
How it was run: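 Cytotoxicity counter screen: VDR-bla cells, 16 h compound exposure at 37C, 5% CO2; CellTiter-Glo luminescence, 30 min RT, same wells as bla read.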

[11] = qHTS assay to identify small molecule antagonists of the vitamin D receptor (VDR) signaling pathway - cell viability counter screen (AID 743225); settings: VDR-bla HEK293T viability, CellTiter-Glo luminescence, 16 h; series mostly up to 61 µM; also: nearly all actives have a fitted effect of over 50% in size
How it was run: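 VDR-UAS-bla HEK 293T cells were plated and incubated 4 h at 37C, then dosed with compound plus 3 nM (final) 1-alpha,25-dihydroxyvitamin D3 for 16 h. After the 2 h beta-lactamase read, viability in the same wells was read as CellTiter-Glo luminescence after 30 min at room temperature.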

[12] = qHTS assay to identify small molecule agonists of the NFkB signaling pathway (AID 1159509; active = well fitted curve in the direction sought with a large enough effect in the signal ratio in the repeat runs, not every such curve was filed as active; the % refers to the signal ratio); settings: NFkB-bla ME-180 cells, beta-lactamase FRET ratio, 5 h; series mostly up to 61 µM
How it was run: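 Pathway activation was measured in ME-180 cells stably expressing beta-lactamase under NF-kB response element control. Substrate cleavage was read as the 460/530 nm emission shift after 5 hr compound incubation.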

[13] = qHTS assay to identify small molecule agonists of the endoplasmic reticulum stress response signaling pathway (AID 1159516; active = well fitted activation curve with a large enough effect in the signal ratio in the repeat runs, not every such curve was filed as active; the % refers to the signal ratio); settings: ESRE-bla HeLa, ER stress beta-lactamase reporter, 5 h; series mostly up to 61 µM
How it was run: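 HeLa ESRE-bla reporter line; cpd 5 h, 37 C/5% CO2; LiveBLAzer B/G FRET substrate 2 h RT; ex 405, em 460/530 nm.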

[14] = qHTS assay to identify small molecule agonists of the endoplasmic reticulum stress response signaling pathway - cell viability counter screen (AID 1159517; calls by dose curve); settings: ESRE-bla HeLa viability, CellTiter-Glo luminescence, 5 h; series mostly up to 61 µM
How it was run: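 ESRE-bla HeLa cells (1,500/well) were plated overnight at 37 C and exposed to compounds for 5 hr. After the 2 hr beta-lactamase substrate read, CellTiter-Glo went into the same wells, and luminescence was read after 30 min at room temperature.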

[15] = qHTS assay to identify small molecule antagonists of the retinoid-related orphan receptor gamma (ROR-gamma) signaling pathway - cell viability counter screen (AID 1159520); settings: Tet-on RORgamma CHO cells viability, ATP luminescence, 16 h; series mostly up to 92.4 µM; also: nearly all actives have a fitted effect of over 50% in size
How it was run: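 Cytotoxicity was read from cellular ATP (CellTiter-Glo luminescence) after 16 hr at 37 C with 1 uM doxycycline induction. The inducer was added 2 hr after compound transfer to Tet-on ROR gamma CHO cells.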

[16] = target: Nuclear receptor ROR-gamma (Homo sapiens) (UniProt P51449); assay: qHTS assay to identify small molecule antagonists of the retinoid-related orphan receptor gamma (ROR-gamma) signaling pathway (AID 1159521); settings: Tet-on RORgamma CHO cells, RORE-luciferase, 16 h; series mostly up to 92.4 µM
How it was run: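 Tet-on ROR-gamma CHO cells with ROR response element-luciferase reporter; compounds added 2 hr before 1 uM doxycycline induction, then 16 hr at 37 C. Antagonism scored as decreased ONE-Glo luminescence.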

[17] = qHTS assay to identify small molecule agonists of the AP-1 signaling pathway - cell viability counter screen (AID 1159525; calls by dose curve; also: nearly all actives have a fitted effect of over 55% in size); settings: ME-180 AP-1-bla cells viability, ATP luminescence, 5 h; series mostly up to 76.8 µM
How it was run: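 Intracellular ATP by Cell Titer Glo luminescence (30 min, RT) in the same ME-180 AP-1-bla wells after the 5 h compound exposure at 37 °C. Normalised to tetra n-octyl ammonium bromide and DMSO controls.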

[18] = qHTS assay to identify small molecule agonists of the AP-1 signaling pathway (AID 1159526; calls by dose curve); settings: ME-180 (cervical carcinoma) AP-1-bla reporter, beta-lactamase FRET ratio, 5 h; series mostly up to 76.8 µM
[19] = target: Bile acid receptor (Homo sapiens) (UniProt Q96RI1); assay: qHTS assay to identify small molecule agonists of the farnesoid-X-receptor (FXR) signaling pathway (AID 743220; active = well fitted activation curve with a large enough effect in the signal ratio in the repeat runs, not every such curve was filed as active; the % refers to the signal ratio); settings: HEK293T FXR-UAS-bla, beta-lactamase FRET ratio, 16 h; series mostly up to 62.6 µM
How it was run: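 FXR-UAS-bla HEK 293T cells carrying a UAS-driven beta-lactamase reporter were plated for 5 h at 37C/5% CO2, then exposed to DMSO-dissolved Tox21 10K compounds for 16 h at 37C. A LiveBLAzer B/G FRET substrate was loaded for 2 h at room temperature before fluorescence reading.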

Measured: Potency

Chain of Bile acid receptor (Homo sapiens) (Q96RI1 whole entry, looked up): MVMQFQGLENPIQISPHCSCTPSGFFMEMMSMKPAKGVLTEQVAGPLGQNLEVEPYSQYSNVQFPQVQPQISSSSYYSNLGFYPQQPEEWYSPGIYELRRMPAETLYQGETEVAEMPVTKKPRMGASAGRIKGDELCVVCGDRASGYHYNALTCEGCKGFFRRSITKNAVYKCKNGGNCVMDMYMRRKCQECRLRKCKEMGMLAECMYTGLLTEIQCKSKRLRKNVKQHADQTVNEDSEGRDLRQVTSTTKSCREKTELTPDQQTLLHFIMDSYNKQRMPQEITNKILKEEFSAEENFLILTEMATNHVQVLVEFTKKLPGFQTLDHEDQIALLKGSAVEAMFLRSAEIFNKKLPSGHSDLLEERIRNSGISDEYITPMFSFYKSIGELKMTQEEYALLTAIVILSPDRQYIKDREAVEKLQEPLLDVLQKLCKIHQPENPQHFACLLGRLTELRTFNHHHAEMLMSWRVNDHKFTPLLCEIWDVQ
Chain of Peroxisome proliferator-activated receptor delta (Homo sapiens) (Q03181 whole entry, looked up): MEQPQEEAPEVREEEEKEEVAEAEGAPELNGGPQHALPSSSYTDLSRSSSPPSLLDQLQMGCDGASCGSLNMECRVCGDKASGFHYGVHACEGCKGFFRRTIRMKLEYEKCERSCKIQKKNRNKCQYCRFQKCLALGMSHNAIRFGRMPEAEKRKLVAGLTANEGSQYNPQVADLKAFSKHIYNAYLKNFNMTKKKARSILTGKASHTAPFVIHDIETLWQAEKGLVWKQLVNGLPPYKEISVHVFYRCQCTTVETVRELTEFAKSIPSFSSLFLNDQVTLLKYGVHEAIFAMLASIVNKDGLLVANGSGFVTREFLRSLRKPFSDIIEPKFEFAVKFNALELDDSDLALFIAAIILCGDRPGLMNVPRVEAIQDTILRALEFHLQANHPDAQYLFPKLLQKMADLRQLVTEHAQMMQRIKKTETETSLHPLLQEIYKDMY
Chain of Vitamin D3 receptor (Homo sapiens) (P11473 whole entry, looked up): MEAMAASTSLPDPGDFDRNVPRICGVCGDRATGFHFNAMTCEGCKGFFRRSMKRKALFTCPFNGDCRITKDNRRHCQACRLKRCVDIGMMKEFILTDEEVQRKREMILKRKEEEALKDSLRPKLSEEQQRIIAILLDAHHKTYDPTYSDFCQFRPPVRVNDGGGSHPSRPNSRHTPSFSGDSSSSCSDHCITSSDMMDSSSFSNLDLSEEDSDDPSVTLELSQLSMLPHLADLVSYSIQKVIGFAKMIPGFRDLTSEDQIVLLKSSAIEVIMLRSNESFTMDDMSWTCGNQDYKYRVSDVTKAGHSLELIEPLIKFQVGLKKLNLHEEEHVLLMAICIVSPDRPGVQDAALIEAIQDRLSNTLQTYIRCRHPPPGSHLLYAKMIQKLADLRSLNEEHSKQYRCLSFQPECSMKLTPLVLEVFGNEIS

c1ccc2sc(SN(C3CCCCC3)C3CCCCC3)nc2c1
not listed: [19]
inactive: all other assays above

CC1=C(CC=O)C(C)(C)CCC1
not listed: [2] | [4] | [5] | [9] | [19]
inactive: all other assays above

CC(C)=CCC1C(=O)N(c2ccccc2)N(c2ccccc2)C1=O
not listed: [2] | [3] | [4] | [5] | [9] | [19]
inactive: all other assays above

OC1(c2ccccc2)CCNCC1
not listed: [2] | [4] | [5] | [8] | [19]
inactive: all other assays above

CC1(C)S[C@@H]2[C@H](NC(=O)C(c3ccccc3)S(=O)(=O)O)C(=O)N2[C@H]1C(=O)O (stereo partly drawn)
not listed: [2] | [4] | [5] | [6] | [8] | [19]
inactive: all other assays above

Nc1ncnc2c1ncn2[C@H]1CC[C@@H](CO)O1
not listed: [3] | [4] | [11] | [19]
inactive: all other assays above

O=C(O)CCCCCCCCCCCBr
not listed: [5] | [8] | [9] | [11] | [19]
inactive: all other assays above

CC(=O)OCC(=O)NCCCOc1cccc(CN2CCCCC2)c1
not listed: [3] | [4]
inactive: all other assays above

Cc1ccc(C(C)(C)O)cc1
not listed: [5] | [9] | [19]
inactive: all other assays above

O=C(O)CCC(=O)C(=O)O
not listed: [2] | [4] | [5] | [11] | [19]
inactive: all other assays above
